Screens from PubChem.
HP1b binding inh: inhibitors of HP1-beta chromodomain binding to methylated histone tails. AlphaScreen HP1-beta / biotin-H3K9me3 peptide binding. AID 540317. actives 0.56% (n = 390,000). Potency, µM (series often up to 114 µM), usual class: inhibitors. P83916; further: nearly all actives have a fitted effect of over 70% in size
Target sequence (P83916 whole entry, looked up): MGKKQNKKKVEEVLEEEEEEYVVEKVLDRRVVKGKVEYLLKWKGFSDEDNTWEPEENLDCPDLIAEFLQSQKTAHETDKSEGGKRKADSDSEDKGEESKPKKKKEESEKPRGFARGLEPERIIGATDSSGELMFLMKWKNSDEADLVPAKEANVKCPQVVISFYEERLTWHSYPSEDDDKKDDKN
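Compound inhibition of the preformed complex between 50 nM HP1-beta and 50 nM biotinylated H3K9me3 peptide was read by AlphaScreen. Buffer was PBS pH 7.4 with 0.01% Tween-20. Incubations ran 30 min at room temperature, with 10 ug/mL donor/acceptor beads.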
Sfp PPTase inh: blocks B. subtilis Sfp PPTase activity; AID 1490; Biochemical Sfp PPTase activity, qHTS; actives 3.5% (n = 310,000); Potency, µM, most hits filed as inhibitors;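 further: the enzyme is Sfp with the accession as filed and its product quenches rhodamine fluorescence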
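After 15 min at room temperature with compound, 15 nM Sfp received 5 uM rhodamine-CoA plus 12.5 uM BHQ-2-ybbR (50 mM Hepes pH 7.6, 10 mM MgCl2). Rate came from the fluorescence difference over 30 min, ex 525/em 598 nm.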
G9a block: inhibitors of human histone lysine methyltransferase G9a; Q96KQ7; actives 8.8% (n = 350,000); Potency, µM (top dose mostly 102 µM), hits mostly inhibitors; G9a H3K9 monomethylation, AlphaScreen, 2 h; further: nearly all actives have a fitted effect of over 75% in size
Target sequence (Q96KQ7 913-1193 limits assumed): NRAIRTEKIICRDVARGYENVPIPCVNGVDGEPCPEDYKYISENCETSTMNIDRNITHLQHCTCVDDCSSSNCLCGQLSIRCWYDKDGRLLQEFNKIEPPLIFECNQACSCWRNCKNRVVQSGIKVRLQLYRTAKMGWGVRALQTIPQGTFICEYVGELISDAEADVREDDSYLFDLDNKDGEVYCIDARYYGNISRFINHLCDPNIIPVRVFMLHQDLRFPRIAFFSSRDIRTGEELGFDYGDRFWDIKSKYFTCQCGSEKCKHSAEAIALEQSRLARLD
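Signal arises when biotinylated H3K9 peptide, once monomethylated, bridges streptavidin donor and antibody-captured acceptor beads. Enzyme at 20 nM was preincubated 15 min with test compounds; peptide 500 nM and SAM 20 uM then reacted for 2 h.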
PLK1 PBD inh: PLK1 (human) polo-box domain binding inhibition; Plk1 PBD binding of FITC phosphopeptide, fluorescence polarization; Potency, µM, most hits filed as inhibitors; actives 2.8% (n = 360,000); AID 720504; further: series mostly up to about 57 µM; nearly all actives have a fitted effect of over 65% in size
BAZ2B block: blocks human BAZ2B; AlphaScreen BAZ2B-H3K14Ac peptide displacement; Potency, µM (series often up to 114 µM), most hits filed as inhibitors; actives 4.4% (n = 360,000); further: nearly all actives have a fitted effect of over 60% in size
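AlphaScreen displacement: compounds (up to 110uM) incubated 30 min at room temperature with a preformed 50 nM BAZ2B/50 nM biotinylated H3K14Ac peptide complex in PBS pH 7.4 with Tween-20. Donor and acceptor beads at 10 ug/mL final added, 20 min light-protected before reading.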
JMJD2A Tudor: JMJD2A Tudor domain (human) inhibition; O75164; AlphaScreen JMJD2A-Tudor / H3K4me3 peptide binding; Potency, µM (titrated, usually from 114 µM), actives largely listed as inhibitors; actives 4.4% (n = 390,000); AID 504339; further: nearly all actives have a fitted effect of over 50% in size
Of the large screens only hits and unclear results are named; the others gave an inactive call. In the library only some 12% were active in any assay of this set; here they are far more common. The call rests on the fitted dose curve; in most records, active means well fitted curve in the direction sought with a large enough effect; inconclusive means small, poorly fitted or top-dose-only effect, or another doubt; inactive means no such curve, though single readings can be large; an effect the other way counts as inactive or inconclusive.

Cn1c(SCC(=O)c2ccc(O)cc2O)nnc1-c1ccccc1	none
O=C1CC(N2CCN(c3ccccc3)CC2)C(=O)N1c1ccc2c(c1)OCCO2 (stereo not given)	none
CCc1sc(-c2cc3cccc(OC)c3oc2=O)nc1-c1cc(C)ccc1C	none (no result: Sfp PPTase inh, G9a block, PLK1 PBD inh, BAZ2B block)
CC1Cc2ccccc2N1C(=O)CSc1ncc(-c2ccc(F)cc2)n1C (stereo not given)	HP1b binding inh inconclusive, G9a block inconclusive, BAZ2B block 28µM, JMJD2A Tudor 56µM
COc1ccc(-c2sc3cc4c(cc3c2C#CC2(O)CCCCC2)OCO4)cc1	BAZ2B block inconclusive (no result: Sfp PPTase inh)
COc1ccc(C(C(=O)NCC2CCCO2)N(C(=O)Cn2nnc3ccccc32)c2ccccc2C(C)=O)cc1OC (stereo not given)	none
CCC(Sc1nc(C)cc(=O)[nH]1)C(=O)Nc1nc2c(s1)CCCC2 (stereo not given)	G9a block 45µM, BAZ2B block inconclusive
C=CCn1c(C)cc(C(=O)CSc2nc3ccccc3c(=O)[nH]2)c1C	Sfp PPTase inh inconclusive, G9a block 50µM, PLK1 PBD inh 12µM, BAZ2B block inconclusive
COC(=O)C1=C(C)N(Cc2ccccc2)C(=O)/C1=C\c1ccco1	HP1b binding inh inconclusive, G9a block 28µM, BAZ2B block 18µM, JMJD2A Tudor inconclusive
NC(=O)C1CCN(C2=C(NS(=O)(=O)c3ccccc3)C(=O)c3ccccc3C2=O)CC1	HP1b binding inh inconclusive, BAZ2B block 40µM, JMJD2A Tudor inconclusive (no result: G9a block)
CN1C(=O)c2ccccc2C(C(=O)O)C1c1cn(C)c2ccccc12 (stereo not given)	HP1b binding inh inconclusive, PLK1 PBD inh inconclusive, JMJD2A Tudor 45µM
C=CCc1ccc(OCCOCCN(C)C)c(OC)c1	HP1b binding inh inconclusive, G9a block 4µM, BAZ2B block inconclusive, JMJD2A Tudor 1.6µM
O=C(Nc1cccc(S(=O)(=O)N2CCOCC2)c1)c1cccc(S(=O)(=O)N2CCCCC2)c1	G9a block inconclusive (no result: Sfp PPTase inh)
CC(=O)Nc1ccc(N(CC(O)Cn2c3ccccc3c3ccccc32)S(=O)(=O)c2ccc(C)cc2)cc1 (stereo not given)	G9a block 10µM
CN(C)c1ccnc2c[cH-]cc12.[Fe].c1ccc(-[c-]2[c-](-c3ccccc3)[c-](-c3ccccc3)[c-](-c3ccccc3)[c-]2-c2ccccc2)cc1 (stereo not given)	HP1b binding inh 3.2µM, G9a block inconclusive, BAZ2B block 1.6µM, JMJD2A Tudor 4µM
COc1cc(OC)c(NC(=O)Cc2c(C(=O)O)c(C)cn2C)cc1Cl	BAZ2B block inconclusive (no result: Sfp PPTase inh, PLK1 PBD inh)
CCOC(=O)c1cccc(NC(=O)c2ccc3nc(Cc4ccccc4)oc3c2)c1	none (no result: Sfp PPTase inh, PLK1 PBD inh)
COc1ccc(-n2cc(-c3ccc4c(c3)OCO4)n(CC(=O)Nc3cc(Cl)ccc3C)c2=O)cc1	G9a block inconclusive, BAZ2B block 89µM (no result: Sfp PPTase inh, PLK1 PBD inh)
O=C(NC(=S)N1CCc2ccccc21)c1ccccc1	G9a block 45µM, BAZ2B block inconclusive, JMJD2A Tudor inconclusive
Cc1nnc(SCC(=O)NC2CCCCCC2)n1N	none (no result: Sfp PPTase inh)
Cc1ccc(C)c(OCCCN2CCNCC2)c1	G9a block inconclusive
Cc1ccc(NC(=O)c2cncc(Br)c2)cc1S(=O)(=O)N(C)C	HP1b binding inh inconclusive, PLK1 PBD inh 15µM, JMJD2A Tudor 13µM
C=CCn1c(O)c(CN2CCOCC2)c(C)c(C#N)c1=O	G9a block 50µM
O=[N+]([O-])c1c(Nc2ccccn2)cc(Cl)c2nonc12	HP1b binding inh inconclusive, Sfp PPTase inh 7.9µM, G9a block 0.71µM, BAZ2B block inconclusive, JMJD2A Tudor inconclusive
COc1ccc(-c2n[nH]c(=S)n2-c2ccc(Br)cc2)cc1OC	G9a block 1.58µM, JMJD2A Tudor 50.1µM
COc1ccc(N2C(=O)C(F)(F)C2c2ccc(C)cc2)cc1OC (stereo not given)	none
COCCNC(=S)NNc1ccccc1[N+](=O)[O-]	HP1b binding inh inconclusive, Sfp PPTase inh 10µM, G9a block inconclusive, PLK1 PBD inh 15µM, BAZ2B block 50µM, JMJD2A Tudor inconclusive
CCC(Sc1nnc(C)s1)C(=O)Nc1nccs1 (stereo not given)	none
O=c1ccc(N=Nc2ccccc2)ccc1O	HP1b binding inh inconclusive, G9a block 45µM, BAZ2B block 11µM, JMJD2A Tudor 50µM
O=C1NCCC/C1=N\Nc1ccc(Br)cc1	G9a block 50.1µM, PLK1 PBD inh inconclusive, JMJD2A Tudor inconclusive
CCOc1ccccc1NC(=O)C1=C(C)Nc2ncnn2C1c1ccco1 (stereo not given)	none (no result: Sfp PPTase inh, PLK1 PBD inh)
